In the library only some 3% were active in any assay of this set; here they are far more common.
RE007 growth inh – less growth of the S. pombe RE007 Vpr strain | actives 0.21% (n = 360,000) | S. pombe RE007 Vpr strain, BacTiter-Glo ATP luminescence, 24 h | Potency, µM (top dose mostly 92.2 µM), for inactives: at the top dose activity change, negative = less growth, usual class: inhibitors; active = well fitted falling curve with a large enough effect; inconclusive = small, poorly fitted or top-dose-only effect; inactive = no such curve, though single readings can be large or run the other way; note: nearly all actives have a fitted effect of over 50% in size
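Fission yeast RE007 carrying one integrated HIV-1 vpr copy, seeded at OD 0.01 in PMG+AL medium with 23 nL pinned compound. Grown 24 h at 30 degrees; viability read by BacTiter-Glo luminescence after 5 min.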
Sm TGR block – blocks Schistosoma mansoni thioredoxin glutathione reductase; Potency, µM (doses to about 114 µM), for the others: top-dose activity change, negative = inhibition, hits mostly inhibitors; Q962Y6; purified TGR, DTNB reduction, TNB absorbance 405 nm; actives 3% (n = 360,000); note: nearly all actives have a fitted effect of over 60% in size
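First, TGR (20 nM dispensed) and NADPH were mixed with compound. Second, a 15 min room-temperature incubation followed. Third, further NADPH and then DTNB were added to start the reaction. Finally, TNB absorbance was monitored kinetically.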
TbPYK inhibitor – T. brucei pyruvate kinase inhibition; Q57TT1; TbPYK enzyme, Kinase-Glo Plus ATP luminescence, 45 min; Potency, µM (series often up to 76.8 µM), for the others: at the top dose activity, negative = inhibition, hits mostly inhibitors; actives 0.12% (n = 410,000); note: nearly all actives have a fitted effect of over 50% in size
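Luminescent Kinase-Glo Plus end-point after 45 min room-temperature reaction of T. brucei pyruvate kinase started with 130 uM ADP (final). Buffer TEA 50 mM pH 7.2 with KCl, MgCl2, BSA, Tween-20; titration-based qHTS with fitted concentration-effect curves.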
LmPK inh – LmPK (Leishmania mexicana) enzyme inhibition; purified LmPK, Kinase-Glo ATP luminescence, 1 h; AID 1721; actives 0.37% (n = 290,000); Q27686; Potency, µM (highest dose often 57.5 µM), for inactives: top-dose activity change, negative = inhibition, actives largely listed as inhibitors
Target sequence (Q27686 whole entry, looked up): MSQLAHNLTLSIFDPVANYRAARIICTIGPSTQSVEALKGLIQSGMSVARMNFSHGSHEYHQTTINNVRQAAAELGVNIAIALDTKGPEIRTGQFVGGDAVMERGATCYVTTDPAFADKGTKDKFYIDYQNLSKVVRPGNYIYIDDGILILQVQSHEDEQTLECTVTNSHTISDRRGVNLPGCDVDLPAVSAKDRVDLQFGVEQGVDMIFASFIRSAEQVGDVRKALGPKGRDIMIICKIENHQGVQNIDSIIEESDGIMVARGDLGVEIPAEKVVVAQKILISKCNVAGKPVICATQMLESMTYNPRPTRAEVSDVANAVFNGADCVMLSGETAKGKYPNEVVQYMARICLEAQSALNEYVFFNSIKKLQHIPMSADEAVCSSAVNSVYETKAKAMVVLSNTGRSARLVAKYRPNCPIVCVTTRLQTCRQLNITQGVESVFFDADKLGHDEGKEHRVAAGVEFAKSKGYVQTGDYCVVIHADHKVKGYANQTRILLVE
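ATP generated from ADP (0.1 mM) and PEP (0.5 mM) by 0.1 nM LmPK over 1 h at room temperature (pH 7.2 imidazole buffer) was detected by coupled luciferase luminescence. Values were normalized to uninhibited and no-enzyme wells.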
* hit, by the source's call; [ ] = another dose, or the depositor's remark. Unless noted, calls come from the whole dose curve; as a rule, active = well fitted curve in the direction sought with a large enough effect; inconclusive = small, poorly fitted or top-dose-only effect, or another doubt; inactive = no such curve, though single readings can be large; an effect the other way counts as inactive or inconclusive. % is set by controls: 0 for no effect and ±100 for the full control effect; potency is the fitted concentration of half-maximal effect.

Screening CCc1ccc(-n2c(CCC(=O)O)ccc2-c2ccc(F)cc2)cc1 returned Sm TGR block inconclusive and TbPYK inhibitor -4.4%.
`O=C(Nc1ccc(C(=O)N2CCN(c3ccccn3)CC2)cc1)c1ccc(Br)o1` gave RE007 growth inh -0.7%, Sm TGR block 44.7µM* and TbPYK inhibitor -6.2%.
`Cc1[nH]c2ccccc2c1C(O)CN1CCN(c2cccc(C(F)(F)F)c2)CC1` (stereo not drawn) gave RE007 growth inh -2.9%, Sm TGR block 31.6µM*, TbPYK inhibitor -7.4% and LmPK inh 1.6%.
O=C1/C(=C/N(C(=O)c2ccco2)c2ccc(Br)cc2)Sc2ccccc21 was read as RE007 growth inh -17.1%, Sm TGR block 12.6µM*, TbPYK inhibitor -6.2% and LmPK inh -19.5%.
Screening Oc1cccc(/C=N/c2c(-c3ccco3)nc3ccccn23)c1 returned RE007 growth inh -19.3%, Sm TGR block 35.5µM*, TbPYK inhibitor -26.0% and LmPK inh inconclusive.
`CCCCN(CCCNC(=O)c1cc(Nc2ccc(OC)c(OC)c2)nc2ccccc12)Cc1ccccc1` gave Sm TGR block 0.7% and TbPYK inhibitor -3.7%.
Screening O=C(Nc1ccc(Br)cc1)Nc1nc2c(s1)CCCCCC2 returned Sm TGR block 0.4% and TbPYK inhibitor -2.6%.
O=C1NC(=O)C(c2ccccc2[N+](=O)[O-])=C1Nc1ccc(O)c(Cl)c1 was read as RE007 growth inh 1.2%[18.4 µM], Sm TGR block 7.08µM*, TbPYK inhibitor -10.4% and LmPK inh 0.9%.
O=C(/C=C/c1ccco1)NC(=S)Nc1ccccc1N1CCOCC1 was read as RE007 growth inh 13.0%, Sm TGR block 31.6µM*, TbPYK inhibitor 4.4% and LmPK inh 3.8%.
Screening O=C(NCc1ccco1)c1scc2c1OCCO2 returned RE007 growth inh -1.7%, Sm TGR block 35.5µM*, TbPYK inhibitor -12.4% and LmPK inh 11.0%.
`O=C(NC(=S)NCCN1CCOCC1)c1ccc(F)cc1` gave RE007 growth inh -21.6%, Sm TGR block 5.4%, TbPYK inhibitor 13.3% and LmPK inh -10.3%.
Cc1cc(C)c(C(=O)N2CCCC(CNS(=O)(=O)c3cccs3)C2)o1 (stereo not drawn) was read as RE007 growth inh 2.5%, Sm TGR block -3.1%, TbPYK inhibitor -12.3% and LmPK inh 0.4%.
`CCOC(=O)c1ccc(NC(=O)Cn2nc(SC)c(S(=O)(=O)c3ccc(Cl)cc3)c2N)cc1` gave Sm TGR block 8.2% and TbPYK inhibitor 0.8%.
O=C(Nc1nc2ccccc2s1)c1cnccn1 was read as RE007 growth inh -25.4%, Sm TGR block -5.7%, TbPYK inhibitor -16.3% and LmPK inh 10µM*.
For Nc1ccc(S(=O)(=O)c2cc(O)c3ccccc3c2O)cc1 the results were RE007 growth inh -3.6% and TbPYK inhibitor 11.2µM*.
Cc1ccccc1N1C(=O)NC(=O)/C(=C/c2ccc(N3CCOCC3)o2)C1=O was read as RE007 growth inh 4.7%, Sm TGR block 22.4µM*, TbPYK inhibitor -4.0% and LmPK inh 2.4%.
Screening Cc1c(C(c2ccc(O)cc2)c2c(O)c3ccccc3oc2=O)c(=O)n(-c2ccccc2)n1C (stereo not drawn) returned RE007 growth inh -15.5%, Sm TGR block 14.1µM*, TbPYK inhibitor -12.8% and LmPK inh 0.7%.
CCOC(=O)C1=C(C)OC(N)=C(C#N)C1c1ccc(OC)c(CSc2ccccn2)c1 (stereo not drawn) was read as RE007 growth inh -3.8%, Sm TGR block 25.1µM*, TbPYK inhibitor 2.5% and LmPK inh 2.5%.
CCCCCC=CCC=CCCCCCCCC(=O)OCC was read as TbPYK inhibitor 6.3%.
Screening CCOCCCNC(=O)c1[nH]c2cc(C)ccc2c1Sc1ccc(Cl)cc1 returned Sm TGR block 9.2% and TbPYK inhibitor 1.7%.
Screening O=C(/C=C/c1ccco1)Nc1ccccc1N1CCCC1 returned RE007 growth inh -5.6%, Sm TGR block 39.8µM*, TbPYK inhibitor -0.8% and LmPK inh 0.7%.
`COc1ccc(CNc2nc3c(-c4ccc(C)cc4)nnn3c3ccccc23)cc1` gave Sm TGR block inconclusive and TbPYK inhibitor 3.0%.

High-throughput results (PubChem)
